Data on ten compounds can be found in PubChem BioAssay (NCI).

The panel holds about 83,000 compounds, 20% with a hit somewhere; the sample as a whole holds those more often.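 The endpoint reported here, percent growth, reads 100 for growth as untreated, 0 for no net growth and -100 for all cells dead.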 Values without a mark were called inactive. Activity calls are given as the source filed them. Rule for the calls: active = growth percent below 10; inactive = the rest.

Some test systems named below: MOLT-4 leukemia; SR leukemia; RPMI-8226 leukemia; OVCAR-8 ovarian; OVCAR-5 ovarian; OVCAR-4 ovarian; SK-OV-3 ovarian; OVCAR-3 ovarian; HS 578T breast; NCI/ADR-RES ovarian; T-47D breast; BT-549 breast; MDA-MB-435 melanoma; SW-620 colon; HCT-116 colon; HCC-2998 colon; KM12 colon; IGROV1 ovarian; MCF7 breast.
Common to all, as to test: NCI-60 one-dose screen, 48 h (100 = growth as untreated, 0 = no growth, -100 = all killed)
What all share (conditions): 10 µM unless noted

As for `C#Cc1ccc2c(c1)C(c1ccccc1)=NCC(=O)N2C`, the growth in the assay on MOLT-4 leukemia was 39.5%; in the assay on SR leukemia, 38.3%; in the assay on RPMI-8226 leukemia, 64.5%; in the assay on OVCAR-8 ovarian it was 63.3%; in the assay with OVCAR-5 ovarian, 85.5%; with OVCAR-4 ovarian it was 90.9%. Besides, the growth was 31.6% in the assay on SK-OV-3 ovarian; 9.19% (active) with OVCAR-3 ovarian; 56.4% in the assay on HS 578T breast; 17.1% in the assay with NCI/ADR-RES ovarian; 51.6% in the assay on T-47D breast; 45.2% with BT-549 breast. Besides, the growth with MDA-MB-435 melanoma was 11.4%; in the assay with SW-620 colon it was 30.6%; with HCT-116 colon it was 18.9%; in the assay on HCC-2998 colon, 70.5%; with KM12 colon it was 28.8%.

For `CN(CCCCN(C)CCOS(C)(=O)=O)CCOS(C)(=O)=O`, the growth is 28% with MOLT-4 leukemia; 12.1% in the assay on SR leukemia; 90.8% with RPMI-8226 leukemia; 72.6% in the assay on OVCAR-8 ovarian; 97.6% in the assay with OVCAR-5 ovarian; 86.7% in the assay on SK-OV-3 ovarian. The growth in the assay with IGROV1 ovarian is 65.8%; in the assay with OVCAR-3 ovarian it was 103%; with HS 578T breast, 95.3%; with NCI/ADR-RES ovarian, 76.3%; in the assay with T-47D breast, 81.1%; in the assay on MDA-MB-435 melanoma, 101%. Moreover, the growth is 74.1% in the assay with SW-620 colon; 71.2% in the assay on MCF7 breast; 81.4% with HCT-116 colon; 58.4% with HCC-2998 colon; 95.1% in the assay on KM12 colon.

With `CC(=O)Nc1ccc(NC(=O)c2ccc([As](O)O)cc2)cc1`, the growth with MOLT-4 leukemia was 108%; in the assay on SR leukemia it was 73.8%; in the assay with RPMI-8226 leukemia, 34.5%; in the assay on OVCAR-8 ovarian it was 102%; with OVCAR-5 ovarian, 140%; with OVCAR-4 ovarian, 103%. Also, the growth in the assay on OVCAR-3 ovarian is 114%; in the assay on HS 578T breast, 117%; with NCI/ADR-RES ovarian, 101%; in the assay on T-47D breast, 48.3%; in the assay on BT-549 breast, 113%; in the assay on MDA-MB-435 melanoma, 99.8%. The growth in the assay with SW-620 colon was 87.9%; in the assay with MCF7 breast, 85%; in the assay on HCT-116 colon, 101%; with HCC-2998 colon it was 112%; with KM12 colon it was 124%.

With `Fc1ccc(C2=CCNCC2)cc1`, the growth was 106% in the assay on MOLT-4 leukemia; 114% in the assay with SR leukemia; 122% in the assay with RPMI-8226 leukemia; 100% with OVCAR-8 ovarian; 82.3% in the assay with OVCAR-5 ovarian; 111% in the assay on OVCAR-4 ovarian. Besides, the growth in the assay with SK-OV-3 ovarian was 104%; with OVCAR-3 ovarian, 102%; in the assay on HS 578T breast, 114%; with NCI/ADR-RES ovarian, 78.6%; in the assay with T-47D breast, 99.2%; in the assay on SW-620 colon it was 104%. The growth with MCF7 breast is 93.9%; with HCT-116 colon, 109%; in the assay on KM12 colon, 109%.

`C[C@@H]1O[C@@H](O[C@H]2C[C@@H](O)[C@]3(CO)C4C(CC[C@]3(O)C2)[C@@]2(O)CC[C@H](C3=CC(=O)OC3)[C@@]2(C)C[C@H]4O)[C@H](O)[C@H](O)[C@H]1O` (stereo partly specified): the growth in the assay with MOLT-4 leukemia is -29.4% (active); with SR leukemia, -31.2% (active); in the assay with RPMI-8226 leukemia, 17.8%; with OVCAR-8 ovarian, -81% (active); in the assay on OVCAR-4 ovarian, -24.3% (active); in the assay on SK-OV-3 ovarian, -88.2% (active). In addition, the growth is -5.14% (active) in the assay on IGROV1 ovarian; 22.3% with HS 578T breast; -61.5% (active) in the assay on NCI/ADR-RES ovarian; -34.9% (active) in the assay with T-47D breast; -91% (active) in the assay on BT-549 breast; -80.5% (active) with MDA-MB-435 melanoma. The growth with SW-620 colon was -76.9% (active); in the assay on MCF7 breast, -48.1% (active); in the assay with HCT-116 colon, -94.5% (active); in the assay on HCC-2998 colon, -89.4% (active); in the assay with KM12 colon, -89.1% (active).

Consider `COc1ccc2nc(NC(=O)COc3cc(/C=C\c4cc(OC)c(OC)c(OC)c4)ccc3OC)sc2c1`, for which the growth is 12.9% in the assay with MOLT-4 leukemia; 28% in the assay on SR leukemia; 20.9% in the assay with RPMI-8226 leukemia; 24% in the assay on OVCAR-8 ovarian; 71.6% with OVCAR-5 ovarian; 49% in the assay with OVCAR-4 ovarian. The growth with SK-OV-3 ovarian is 8.6% (active); with OVCAR-3 ovarian, -39% (active); with HS 578T breast, -5.92% (active); with NCI/ADR-RES ovarian it was -5.38% (active); with T-47D breast it was 19.9%; in the assay on BT-549 breast, 55.4%. The growth is -45.1% (active) in the assay on MDA-MB-435 melanoma; 25.5% in the assay with SW-620 colon; 16.9% with MCF7 breast; 12.6% with HCT-116 colon; 45.5% in the assay on HCC-2998 colon; 16.8% in the assay with KM12 colon.

On to `O=[N+]([O-])c1cc([N+](=O)[O-])c(Cl)cc1Cl`, for which the growth with MOLT-4 leukemia was -21% (active); in the assay with SR leukemia, -31.3% (active); in the assay with RPMI-8226 leukemia, -50.2% (active); with OVCAR-8 ovarian it was -26.8% (active); in the assay with OVCAR-5 ovarian, -69.1% (active); in the assay with OVCAR-4 ovarian it was -99% (active). Also, the growth with SK-OV-3 ovarian is 104%; with OVCAR-3 ovarian, -98% (active); in the assay with HS 578T breast it was -27.6% (active); in the assay on NCI/ADR-RES ovarian, -45.1% (active); in the assay with T-47D breast it was -35.3% (active); in the assay on MDA-MB-435 melanoma, -66.5% (active). Further, the growth is -77.1% (active) in the assay with SW-620 colon; -57.9% (active) in the assay with MCF7 breast; -98.8% (active) in the assay with HCT-116 colon; 38% with HCC-2998 colon; -81.1% (active) in the assay with KM12 colon.

On to `Cc1cc(NC(=O)NCc2ccc(N3C(N)=NC(N)=NC3(C)C)cc2)ccc1S(=O)(=O)F`, for which the growth in the assay on MOLT-4 leukemia was 42%; in the assay on SR leukemia, 4.98% (active); with OVCAR-8 ovarian it was -4.46% (active); in the assay with OVCAR-5 ovarian it was 10.8%; with OVCAR-4 ovarian it was 39.2%; with SK-OV-3 ovarian, 64.9%. For the same compound, the growth in the assay on IGROV1 ovarian was -51.3% (active); in the assay with OVCAR-3 ovarian it was 67.6%; in the assay with HS 578T breast it was 68.6%; with NCI/ADR-RES ovarian, 112%; with T-47D breast, 59.7%; with BT-549 breast, 42%. Also, the growth in the assay with MDA-MB-435 melanoma was 32.7%; with SW-620 colon it was 23.9%; in the assay with HCT-116 colon it was 23.3%; in the assay on HCC-2998 colon, 5.34% (active); with KM12 colon, 16.2%.

Take `Clc1ccc(COC(Cn2ccnc2)c2ccc(Cl)cc2Cl)cc1` (stereo unspecified): the growth in the assay on MOLT-4 leukemia was -28.4% (active); in the assay on SR leukemia it was -25.9% (active); in the assay on RPMI-8226 leukemia it was 39.7%; in the assay with OVCAR-8 ovarian, 51.8%; with OVCAR-4 ovarian it was 54%; in the assay on SK-OV-3 ovarian, 91.2%. For the same compound, the growth with IGROV1 ovarian was 35%; with OVCAR-3 ovarian it was 40.4%; with HS 578T breast it was 69.2%; in the assay with NCI/ADR-RES ovarian it was 23.3%; in the assay with T-47D breast, 48.3%; in the assay with BT-549 breast, 55.9%. In addition, the growth in the assay on MDA-MB-435 melanoma was 27.5%; with SW-620 colon, 34.3%; in the assay on MCF7 breast, 57.9%; in the assay with HCT-116 colon, 33.6%; in the assay with HCC-2998 colon, 64.2%; in the assay on KM12 colon it was 29.1%.

As to `O=C1C=C(N2C3C4CCC(C4)C32)C(=O)C=C1c1ccccc1` (stereo unspecified), the growth was 2.18% (active) in the assay with MOLT-4 leukemia; 0.878% (active) in the assay on SR leukemia; 53.1% in the assay with RPMI-8226 leukemia; 72.4% in the assay on OVCAR-8 ovarian; 102% with OVCAR-5 ovarian; 48% in the assay with OVCAR-4 ovarian. Besides, the growth was 88.9% with SK-OV-3 ovarian; 74.5% with OVCAR-3 ovarian; 102% with HS 578T breast; 99.4% with NCI/ADR-RES ovarian; 6.64% (active) in the assay with T-47D breast; 93.2% in the assay on BT-549 breast. Further, the growth was 99.7% with MDA-MB-435 melanoma; 82.6% in the assay with SW-620 colon; 62.4% with MCF7 breast; 85% in the assay with HCT-116 colon; 115% in the assay with HCC-2998 colon; 102% with KM12 colon.
